The full ranking holds about 33,000 sequences; the median of “E-score (-0.5 to 0.5)” is about -0.012, and the highest 2% start at about 0.29. The full list was thinned out, with the highest values kept by preference.
Biological target: T1, Ybr033w (UniProt P38073)
T1 sequence: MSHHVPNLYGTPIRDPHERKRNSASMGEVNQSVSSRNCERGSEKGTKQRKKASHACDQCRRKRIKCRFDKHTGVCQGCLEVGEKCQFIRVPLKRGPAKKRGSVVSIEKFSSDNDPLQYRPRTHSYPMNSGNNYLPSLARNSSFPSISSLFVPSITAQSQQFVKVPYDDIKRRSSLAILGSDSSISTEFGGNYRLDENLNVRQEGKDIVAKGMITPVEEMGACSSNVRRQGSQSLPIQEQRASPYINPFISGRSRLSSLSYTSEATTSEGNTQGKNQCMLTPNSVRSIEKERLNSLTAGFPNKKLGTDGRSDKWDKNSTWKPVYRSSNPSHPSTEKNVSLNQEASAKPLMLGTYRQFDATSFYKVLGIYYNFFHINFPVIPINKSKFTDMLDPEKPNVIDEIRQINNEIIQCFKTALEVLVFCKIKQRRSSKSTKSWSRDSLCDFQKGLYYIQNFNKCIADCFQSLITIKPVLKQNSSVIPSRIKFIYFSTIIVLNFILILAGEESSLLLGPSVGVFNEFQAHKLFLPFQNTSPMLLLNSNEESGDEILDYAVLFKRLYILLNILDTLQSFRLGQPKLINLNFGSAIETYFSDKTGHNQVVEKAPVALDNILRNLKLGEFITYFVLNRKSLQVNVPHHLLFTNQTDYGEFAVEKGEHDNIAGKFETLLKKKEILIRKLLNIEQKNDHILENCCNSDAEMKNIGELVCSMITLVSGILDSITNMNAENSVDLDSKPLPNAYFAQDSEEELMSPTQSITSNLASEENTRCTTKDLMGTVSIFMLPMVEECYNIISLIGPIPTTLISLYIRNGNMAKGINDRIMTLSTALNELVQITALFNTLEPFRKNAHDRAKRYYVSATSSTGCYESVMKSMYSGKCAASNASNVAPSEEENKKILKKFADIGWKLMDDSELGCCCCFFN
Assay: PBM E-score (8-mer binding enrichment) (E-score (-0.5 to 0.5)); higher = stronger / more preferred TF binding
Conditions: protein concentration: 200 nM; construct: GST-full length
Method: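 Universal 'all 10-mer' protein binding microarrays (Agilent AMADID 015681) probed with GST-tagged S. cerevisiae TFs (full-length or DBD) made by in vitro transcription/translation (PURExpress), about 100-200 nM. Bound TF was detected with fluorescent anti-GST. Each ungapped 8-mer (which stands for itself and its reverse complement) is scored by the PBM enrichment score (E-score), a modified Wilcoxon-Mann-Whitney statistic from -0.5 to +0.5, computed with the Universal PBM Analysis Suite. Scale: above 0.35 generally sequence-specific binding.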

Point of comparison: CTTATCCC, “PBM E-score” value -0.16. Against it:
- GTCCAGAA — higher, -0.051
- GTCCACAA — higher, 0.0077
- CTCCAGAA — higher, -0.0883
- TTCCACAA — higher, 0.314
- TTCCAGAA — higher, 0.294
- CTCCACAA — higher, 0.0525
- ATGAAGAA — higher, 0.126
- CTGAACAG — higher, 0.00549
- GACGACAA — higher, 0.293
- AACGACAA — higher, 0.175
- CACGACAA — higher, -0.0495
- GAAAGTAC — higher, 0.0791
- GACCATTA — higher, 0.2
- GACTTAAA — higher, 0.0498
- GGTTAAGA — higher, 0.0725
- TACTACCA — higher, 0.106
- AACATAAA — higher, 0.11
- GACATATA — higher, 0.185
- AACATAAT — higher, 0.295
- CTCATTTA — higher, 0.0742
- AACATAAC — higher, 0.281
- ATCATTAG — higher, 0.16
- CACATATA — higher, 0.0859
- ATCATTAA — higher, 0.313
- CTCATTAA — higher, 0.23
- ATCATTTC — higher, 0.258
- ATCATTTA — higher, 0.336
- AACATATA — higher, 0.298
- AGTTGTAT — higher, 0.0541
- TGGCCTAA — higher, -0.088
- ATGGCAAG — higher, -0.0226
- GTCCTTGA — higher, -0.0584
- GACCTATC — higher, -0.0417
- AGCCACGA — lower, -0.228
- TCACACGA — higher, -0.00326
- CTACTAAC — higher, 0.222
- CAAGCGTA — higher, 0.093
- AACATTTC — higher, 0.272
- AACATTTA — higher, 0.296
- GACATTTA — higher, -0.045
- CCACTTGC — higher, -0.0925
- CCGCGCGG — higher, 0.104
- AGATCGAG — higher, 0.0958
- TACCAATA — higher, 0.0786
- ACCATCAA — higher, 0.137
- GACATCAA — higher, 0.0415
- AACATCAA — higher, 0.319
- CACATCAA — higher, 0.127
- TCCATCAA — higher, 0.312
- CCCATCAA — higher, 0.101
- AATGCCAA — higher, 0.112
- CACCTCAC — higher, 0.0264
- TCCTTTAA — higher, 0.132
- ATGACTGG — lower, -0.17
- GACTGCAC — lower, -0.221
- ATCAATTC — higher, 0.125
- AACAATTA — higher, 0.366
- AACAATTG — higher, 0.115
- ATCAATAA — higher, 0.321
- ATCAATAG — higher, 0.178
- ATCAATTG — higher, 0.252
- CTCAATAA — higher, 0.12
- AACAATTC — higher, 0.205
- ATCAATTA — higher, 0.365
- CAGGAGGC — lower, -0.202
- CAATTGCC — higher, 0.0461
- AATACTCG — higher, 0.22
- CTGAGACC — lower, -0.291
- CGTCTGGC — higher, 0.0541
- ATACCATG — higher, -0.0754
- ATACCATA — higher, 0.297
- GTACCATA — higher, 0.00958
- ATCGAAAT — higher, 0.119
- AATAAAGT — higher, 0.265
- GCAAAGTA — higher, 0.113
- GTAAAGTA — higher, 0.174
- ATAAAGTG — higher, 0.244
- ACAAAGTC — higher, 0.0213
- ATAAAGAA — higher, 0.291
- ACAAAGTA — higher, 0.3
- TTAAAGAA — higher, 0.117
- ATAAAGTA — higher, 0.306
- CTAAAGAA — higher, 0.0669
- AGTAAGAA — higher, 0.208
- AACAGTGA — higher, -0.0153
- ATGTGCTA — higher, 0.208
- GCTGCTCA — higher, -0.11
- CTCTCTCC — lower, -0.21
- ACACTCAC — higher, 0.0907
- GACGCAGA — higher, -0.127
- ATAGCTAT — higher, 0.13
- ATTATCCC — higher, 0.321
- ATTATCCA — higher, 0.341
- ATTATCCG — higher, 0.469
- ACTATCCC — lower, -0.24
- GTTATCCA — higher, 0.0783
- CTTATCCA — higher, 0.0666
- ATTATCGC — higher, 0.319
- ATTATCGG — higher, 0.0549
- ACTATCCG — higher, 0.16
- ATTATCTG — higher, 0.218
- ATTATCGA — higher, 0.0687
- AACCATAG — higher, 0.0244
- CGTCAAAA — higher, 0.108
- ACACCAGA — higher, 0.059
- GAGACGCC — higher, -0.0848
- AAATTTCG — higher, 0.139
- ACCTTTTA — higher, -0.0294
- ATCCACAC — higher, -0.00864
- AGCTTGCC — lower, -0.231
- AACAGGTG — higher, -0.0949
- CCACCTCA — higher, -0.134
- AGGAGACT — higher, -0.0682
- ACGCCCCT — lower, -0.389
- AAAGGAAT — higher, 0.0153
- CCAAAAAC — higher, 0.132
- AGCAAAAA — higher, 0.319
- AGCAAAAT — higher, 0.2
- ACCAAAAA — higher, 0.332
- CAAAAAAA — higher, 0.293
- AGCAAAAC — higher, 0.0585
- ACCAAAAT — higher, 0.111
- CCAAAAAA — higher, 0.332
- CCCAAAAA — lower, -0.19
- CAAAAAAC — higher, 0.146
- ACCAAAAC — higher, 0.0839
- CAAAAAAG — higher, 0.261
- GATATCGC — higher, 0.119
- GGCTTCGA — higher, -0.138
- CTGTTCTA — higher, -0.094
- GCGCGAGC — lower, -0.21
- CCCTGCCC — lower, -0.376
- CCGCCAGA — higher, -0.0108
- CTGTCTCC — higher, 0.00722
- GCCAGTAC — higher, -0.0841
- CGTTATGC — higher, 0.0079
- CTTTTGGC — higher, -0.0369
- ATATTATA — higher, 0.227
- ATATTATC — higher, 0.265
- AGTATATG — higher, 0.0561
- ACTATATC — higher, 0.229
- ACTATATA — higher, 0.309
- GCTATATA — higher, 0.194
- ATATTATG — higher, 0.315
- ATTATGTA — higher, 0.312
- AGTATATA — higher, 0.389
- ATTATGTG — higher, 0.11
- AGTATATC — higher, 0.213
- ATTATGTC — higher, 0.17
- ACTGGAAC — higher, 0.072
- ACCCACCC — higher, 0.0336
- AACGCGAT — higher, 0.0217
- TCTCTGCA — lower, -0.162
- GCACTTCA — higher, 0.0397
- AGCGCTTC — higher, 0.016
- ACCATCAT — higher, 0.0599
- AGTGCTAC — higher, -0.0555
- CCCGGGAG — higher, -0.0399
- CGGCTCAA — higher, 0.103
- CACTCGCA — higher, -0.00609
- GTTATATA — higher, 0.154
- ATTATATG — higher, 0.289
- ATTATATA — higher, 0.297
- ATATTACG — higher, 0.333
- CTTATATA — higher, 0.334
- CTTATATC — higher, 0.146
- ACTATATG — higher, 0.256
- ATATTACA — higher, 0.256
- ATTATAAG — higher, 0.237
- ATTATACA — higher, 0.222
- ATTATATC — higher, 0.256
- ATATTACC — higher, 0.227
- GCATTCAC — higher, 0.216
- GTGGTCGA — lower, -0.198
- TAGACAAA — higher, 0.0827
- ACGTACGA — lower, -0.182
- ACATAGCG — higher, 0.0674
- AACTACCC — higher, 0.0868
- GAGCCAAA — higher, -0.113
- ATTCCCCA — higher, -0.0626
- GGTGGTAC — lower, -0.231
- GACGGTCC — lower, -0.273
- ATTATTAC — higher, 0.343
- GTTATTAA — higher, 0.229
- CTTATTAC — higher, 0.115
- CTTATTAA — higher, 0.17
- ACTATTAC — higher, 0.134
- ATTATTAA — higher, 0.316
- ATCTAAGC — higher, 0.0351
- AGCGTTGC — higher, -0.0711
- CGCTTATC — higher, -0.00322
- CGGCTATA — higher, -0.0713
- CTCCGGAA — higher, 0.22
- GTCCGGAA — higher, 0.19
- ATCCGGAC — higher, -0.0654
- ATCCGGAA — higher, 0.403
- TTCCGGAA — higher, 0.316
- ATCCGGAG — higher, 0.143
- CTCATCCC — lower, -0.189
- CGTACTGC — higher, -0.151
- CTCGTCTA — higher, -0.0771
- GATAATCA — higher, 0.236
- AACAATCC — higher, 0.338
- GATAATGC — higher, 0.115
- CATAATCC — higher, 0.0679
- GATAATCC — higher, 0.375
- AACAATCT — higher, 0.168
- AACAATCG — higher, 0.0843
- AATAATCA — higher, 0.234
- AATAATCC — higher, 0.439
- ACCCGAAG — higher, -0.0833
- ACCTACTC — higher, -0.0816
- ACAAAAAT — higher, 0.308
- AACAAAAA — higher, 0.212
- AACAAATT — higher, 0.374
- GACAAATC — higher, 0.24
- ACAAAAAC — higher, 0.243
- AACAAGTT — higher, 0.188
- AACAAAAT — higher, 0.291
- AACAAATC — higher, 0.315
- ACAAAAAA — higher, 0.18
- AACAAGTC — higher, 0.0761
- AACAAATA — higher, 0.285
- AACAAGAT — higher, 0.221

Reference: the supplement of paper PMC3334620
